Results reported in PubChem BioAssay (Tox21).
Values without a mark were called inactive. Inconclusive results are not listed. A call without a number means that no potency is given here. Active and inactive are the calls of the source. Unless noted, the call rests on the fitted dose curve; in most records, active means well fitted curve in the direction sought with a large enough effect in the repeat runs; inconclusive means weak or mixed curves; inactive means no such curve, though single readings can be large; an effect the other way counts as inactive or inconclusive.

Tests used:
[1] = target: Progesterone receptor (Homo sapiens) (UniProt P06401); assay: qHTS assay to identify small molecule agonists of the progesterone receptor (PR) signaling pathway (AID 1346784; calls by dose curve; further: nearly all actives have a fitted effect of over 30% in size)
Procedure, shortened: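 Reporter assay, GripTite PR-UAS-bla HEK 293T cells: 16 hr exposure to DMSO-dissolved compounds at 37C, 5% CO2, in steroid-depleted (2% charcoal-stripped FBS) medium; beta-lactamase measured by FRET fluorescence.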

[2] = target: Progesterone receptor (Homo sapiens) (UniProt P06401); assay: qHTS assay to identify small molecule antagonists of the progesterone receptor (PR) signaling pathway (AID 1346795; active means well fitted inhibition curve with a large enough effect in the signal ratio in the repeat runs, not every such curve was filed as active; the % refers to the signal ratio)
Procedure, shortened: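 Stimulus R5020 at 1 nM final; cells HEK293T PR-UAS-bla; medium with 2% charcoal-stripped FBS; compound exposure 16 hr at 37C, 5% CO2; detection by FRET beta-lactamase substrate, 2 hr, room temperature.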

[3] = qHTS assay to identify small molecule antagonists of the progesterone receptor (PR) signaling pathway - cell viability counter screen (AID 1346798); further: series mostly up to about 92 µM; nearly all actives have a fitted effect of over 50% in size
Procedure, shortened: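 In the same plates used for the beta-lactamase readout, cell viability of compound- and R5020-treated PR-UAS-bla HEK293T cells (16 hr, 37C) was assessed by CellTiter-Glo luminescence.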

[4] = qHTS assay to identify small molecule antagonists of the TGF-beta/Smad signaling pathway - cell viability counter screen (AID 1346824); further: nearly all actives have a fitted effect of over 50% in size; further: potency means the concentration at half of the fitted maximal effect
Procedure, shortened: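 SBE-bla HEK 293T cells were plated overnight at 37 C, then given compounds in DMSO plus TGF-beta1 (added as 0.25 ng/mL solution) for 5 hr. After the bla read, CellTiter-Glo was added to the same wells and luminescence read after 30 min at room temperature.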

[5] = qHTS assay to identify small molecule agonists of the TGF-beta/Smad signaling pathway - cell viability counter screen (AID 1346829); further: nearly all actives have a fitted effect of over 45% in size; further: potency means the concentration at half of the fitted maximal effect; on activity change, negative = cytotoxicity: top concentration of the series differs between compounds
Procedure, shortened: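 Tox21 qHTS format: SBE-bla HEK 293T cells treated with DMSO-dissolved compounds for 5 hr; CellTiter-Glo luminescence after 30 min at room temperature.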

[6] = qHTS assay to identify small molecule agonists of the TGF-beta/Smad signaling pathway (AID 1346859; active means well fitted activation curve with a large enough effect in the signal ratio in the repeat runs, not every such curve was filed as active; the % refers to the signal ratio; further: potency means the concentration at half of the fitted maximal effect; on activation: series mostly up to about 77 µM)
Procedure, shortened: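 Screening used HEK 293T SBE-bla cells at 4,000/well. Test agents: 5 hr, 37 C. Detection: FRET substrate, 2 hr RT, then excitation 405 nm with emissions at 460 and 530 nm.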

[7] = target: Thyrotropin-releasing hormone receptor (Homo sapiens) (UniProt P34981); assay: qHTS assay to identify small molecule antagonists of the thyrotropin-releasing hormone receptor (TRHR) signaling pathway (AID 1346877; active means well fitted inhibition curve with a large enough effect in the repeat runs, not every such curve was filed as active; further: series mostly up to about 51 µM)
Procedure, shortened: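 In this cell-based calcium flux format, HEK293 cells expressing TRHR received test compound for 5 min before the agonist TRH (1 nM final). Dye loading lasted 2 h at 37 °C.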

[8] = target: Thyrotropin-releasing hormone receptor (Homo sapiens) (UniProt P34981); assay: qHTS assay to identify small molecule agonists of the thyrotropin-releasing hormone receptor (TRHR) signaling pathway (AID 1346891; calls by dose curve; further: series mostly up to about 58 µM)
Procedure, shortened: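 Readout was intracellular calcium fluorescence in TRHR-Hek293 cells. Cells were incubated 18 h, dye-loaded 2 h at 37 °C, and treated with compound in agonist mode.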

[9] = qHTS assay to identify small molecule agonists of the estrogen receptor alpha (ER-alpha) signaling pathway in the presence of an antagonist - cell viability counter screen (AID 1259386);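 further: series mostly up to about 92 µM; cells exposed to compounds for 22 h at 37 °C before the viability read; nearly all actives have a fitted effect of over 30% in size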
Procedure, shortened: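 Fluorescent CellTiter-Fluor viability signal from VM7Luc4E2 cells, with the reagent added during the final hour of a 22hr compound exposure at 37C in the presence of 10.0nM ICI-182,780.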

[10] = qHTS assay to identify small molecule agonists of the progesterone receptor (PR) signaling pathway - cell viability counter screen (AID 1346799; calls by dose curve; further: nearly all actives have a fitted effect of over 45% in size)
Procedure, shortened: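 Multiplexed viability read: CellTiter-Glo luminescence, 30 min RT, following LiveBLAzer FRET measurement on PR-UAS-bla HEK293T cells exposed to compounds 16 hr.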

Chain of Thyrotropin-releasing hormone receptor (Homo sapiens) (P34981 whole entry, looked up): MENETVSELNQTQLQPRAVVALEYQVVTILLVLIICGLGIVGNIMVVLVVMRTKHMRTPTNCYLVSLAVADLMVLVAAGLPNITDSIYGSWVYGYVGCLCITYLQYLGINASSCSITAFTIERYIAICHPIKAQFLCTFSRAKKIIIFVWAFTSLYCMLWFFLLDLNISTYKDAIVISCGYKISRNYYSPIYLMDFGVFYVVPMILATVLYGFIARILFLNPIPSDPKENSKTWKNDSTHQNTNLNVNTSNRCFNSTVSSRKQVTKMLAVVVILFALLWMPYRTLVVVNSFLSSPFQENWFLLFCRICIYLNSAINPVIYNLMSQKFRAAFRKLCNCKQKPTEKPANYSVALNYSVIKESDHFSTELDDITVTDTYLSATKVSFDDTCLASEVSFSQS
Chain of Progesterone receptor (Homo sapiens) (P06401 whole entry, looked up): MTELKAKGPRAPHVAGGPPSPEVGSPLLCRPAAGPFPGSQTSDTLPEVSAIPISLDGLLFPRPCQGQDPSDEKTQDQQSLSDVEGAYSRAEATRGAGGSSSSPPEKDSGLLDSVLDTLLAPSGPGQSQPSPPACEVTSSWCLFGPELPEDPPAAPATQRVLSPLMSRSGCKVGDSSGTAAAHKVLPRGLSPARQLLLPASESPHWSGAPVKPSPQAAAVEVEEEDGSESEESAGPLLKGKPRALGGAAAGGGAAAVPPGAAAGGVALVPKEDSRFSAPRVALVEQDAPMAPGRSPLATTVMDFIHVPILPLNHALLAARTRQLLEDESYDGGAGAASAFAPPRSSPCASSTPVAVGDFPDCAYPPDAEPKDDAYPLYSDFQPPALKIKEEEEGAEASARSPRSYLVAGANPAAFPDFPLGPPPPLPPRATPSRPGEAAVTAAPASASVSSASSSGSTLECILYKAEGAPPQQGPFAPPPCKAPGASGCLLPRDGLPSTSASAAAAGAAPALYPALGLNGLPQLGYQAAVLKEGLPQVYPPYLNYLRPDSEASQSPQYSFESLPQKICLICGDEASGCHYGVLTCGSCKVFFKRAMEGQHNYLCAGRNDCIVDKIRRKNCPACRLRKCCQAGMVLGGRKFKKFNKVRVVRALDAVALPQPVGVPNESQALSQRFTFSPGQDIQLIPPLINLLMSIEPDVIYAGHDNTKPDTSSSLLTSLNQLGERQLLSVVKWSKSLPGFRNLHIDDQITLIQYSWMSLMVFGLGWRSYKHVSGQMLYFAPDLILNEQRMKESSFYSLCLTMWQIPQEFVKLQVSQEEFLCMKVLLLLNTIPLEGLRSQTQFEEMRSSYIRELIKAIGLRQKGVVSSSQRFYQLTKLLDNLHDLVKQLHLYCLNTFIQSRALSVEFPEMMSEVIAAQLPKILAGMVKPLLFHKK

## CCN1C(=O)c2ccccc2C1Nc1ccc(OCCN2CCCCC2)cc1 (stereo not drawn)
[1]
  Potency: inactive
[2]
  Potency: inactive
[3]
  Potency: inactive
[4]
  Potency: inactive
[5]
  Potency: inactive
[6]
  Potency: inactive
[7]
  Potency: inactive
[8]
  outcome: inactive

## O=C(O)[C@H](O)[C@@H](O)[C@H](O[C@@H]1O[C@H](CO)[C@H](O)[C@H](O)[C@H]1O)[C@H](O)CO
[9]
  Potency: inactive
[3]
  Potency: inactive
[10]
  Potency: inactive
[4]
  Potency: inactive
[6]
  Potency: inactive
[7]
  Potency: inactive
[8]
  outcome: inactive

## O=C(Nc1ccc2c(O)c(N=Nc3ccc(N=Nc4ccc(S(=O)(=O)O)cc4)cc3)c(S(=O)(=O)O)cc2c1)c1ccccc1
[1]
  Potency: inactive
[2]
  Potency: inactive
[3]
  Potency: inactive
[10]
  Potency: inactive
[4]
  Potency: inactive
[5]
  Potency: inactive
[6]
  Potency: inactive
[7]
  Potency: inactive
[8]
  outcome: inactive

## C=C(CC)C(=O)c1ccc(OCC(=O)O)c(Cl)c1Cl
[9]
  Potency: inactive
[3]
  Potency: inactive
[4]
  Potency: inactive
[5]
  Potency: inactive
[7]
  Potency: inactive
[8]
  outcome: inactive

## O=S(=O)(O)c1ccc(Nc2nc(Nc3ccc(/C=C/c4ccc(Nc5nc(Nc6ccc(S(=O)(=O)O)cc6)nc(N(CCO)CCO)n5)cc4S(=O)(=O)O)c(S(=O)(=O)O)c3)nc(N(CCO)CCO)n2)cc1
[9]
  Potency: inactive
[3]
  Potency: inactive
[4]
  Potency: inactive
[5]
  Potency: inactive
[6]
  Potency: 33.1 µM (active)
[7]
  Potency: inactive
[8]
  outcome: inactive

## CCCCCCC1CCCC(=O)O1 (stereo not drawn)
[9]
  Potency: inactive
[3]
  Potency: inactive
[10]
  Potency: inactive
[4]
  Potency: inactive
[5]
  Potency: inactive
[7]
  Potency: inactive
[8]
  outcome: inactive

## [Cu+]
[1]
  Potency: inactive
[2]
  Potency: inactive
[3]
  Potency: inactive
[10]
  Potency: inactive
[4]
  Potency: inactive
[5]
  Potency: inactive
[6]
  Potency: inactive

## CC(C)OC(=O)C(O)(CC(=O)O)CC(=O)O
[1]
  Potency: inactive
[2]
  Potency: inactive
[3]
  Potency: inactive
[10]
  Potency: inactive
[4]
  Potency: inactive
[5]
  Potency: inactive
[6]
  Potency: inactive
[7]
  Potency: inactive
[8]
  outcome: inactive

## O=C1C(c2[nH]c3ccc(S(=O)(=O)O)cc3c2O)=Nc2ccc(S(=O)(=O)O)cc21
[1]
  Potency: inactive
[2]
  Potency: inactive
[3]
  Potency: inactive
[4]
  Potency: inactive
[5]
  Potency: inactive
[6]
  Potency: inactive
[7]
  Potency: inactive
[8]
  outcome: inactive

## CCOC(=O)Cn1cccc1-c1nc(-c2ccc(OC)cc2)c(-c2ccc(OC)cc2)s1
[1]
  Potency: inactive
[2]
  Potency: inactive
[3]
  Potency: inactive
[4]
  Potency: inactive
[5]
  Potency: inactive
[6]
  Potency: inactive
[7]
  Potency: inactive
[8]
  outcome: inactive

## CC(=O)CC(=O)Nc1ccc(S(=O)(=O)O)cc1
[1]
  Potency: inactive
[2]
  Potency: inactive
[3]
  Potency: inactive
[10]
  Potency: inactive
[4]
  Potency: inactive
[5]
  Potency: inactive
[6]
  Potency: inactive
[7]
  Potency: inactive
[8]
  outcome: inactive

## FC(F)(F)c1cccc(Cl)c1
[9]
  Potency: inactive
[10]
  Potency: inactive
[4]
  Potency: inactive
[6]
  Potency: inactive

## C=CC(C)(CCC=C(C)C)OC=O (stereo not drawn)
[1]
  Potency: inactive
[2]
  Potency: inactive
[3]
  Potency: inactive
[10]
  Potency: inactive
[4]
  Potency: inactive
[5]
  Potency: inactive
[6]
  Potency: inactive

## CCN(CCN)c1cccc(C)c1
[1]
  Potency: inactive
[2]
  Potency: inactive
[3]
  Potency: inactive
[10]
  Potency: inactive
[4]
  Potency: inactive
[5]
  Potency: inactive
[6]
  Potency: inactive
[7]
  Potency: inactive
[8]
  outcome: inactive

## Cc1cccc(C(=O)O)c1O
[1]
  Potency: inactive
[2]
  Potency: inactive
[3]
  Potency: inactive
[4]
  Potency: inactive
[5]
  Potency: inactive
[6]
  Potency: inactive
[7]
  Potency: inactive
[8]
  outcome: inactive

## OC[C@@H](O)[C@@H](O)CO
[1]
  Potency: inactive
[2]
  Potency: inactive
[3]
  Potency: inactive
[10]
  Potency: inactive
[4]
  Potency: inactive
[5]
  Potency: inactive
[6]
  Potency: inactive
[7]
  Potency: inactive
[8]
  outcome: inactive

## CCCCN(CCCC)CC(O)c1cc(Cl)cc2c1-c1ccc(Cl)cc1/C2=C/c1ccc(Cl)cc1 (stereo not drawn)
[1]
  Potency: inactive
[2]
  Potency: inactive
[3]
  Potency: inactive
[10]
  Potency: inactive
[4]
  Potency: inactive
[5]
  Potency: inactive
[7]
  Potency: inactive
[8]
  outcome: inactive

## COc1cc2nc(N3CCN(C(=O)c4ccco4)CC3)nc(N)c2cc1OC
[1]
  activation: 4.29% [at 19 µM]
[2]
  activity change, negative = inhibition: 5.13% [at 18.9 µM]
[3]
  activity change, negative = cytotoxicity: -16.5% [at 18.9 µM]
[10]
  activity change, negative = cytotoxicity: 2.28% [at 19 µM]
[5]
  activity change, negative = cytotoxicity: 0.758% [at 15.8 µM]
[6]
  activation: -4.52% [at 15.8 µM]

## CCn1c2ccccc2c2cc([N+](=O)[O-])ccc21
[1]
  Potency: inactive
[4]
  Potency: inactive
[7]
  Potency: inactive
[8]
  outcome: inactive

## [Cl][Pt-2]([Cl])([Cl])[Cl]
[1]
  Potency: inactive
[2]
  Potency: inactive
[3]
  Potency: inactive
[4]
  Potency: inactive
[6]
  Potency: inactive
[7]
  Potency: inactive
[8]
  outcome: inactive

## O=C(O)c1cc(O)c2ccccc2c1O
[1]
  Potency: inactive
[3]
  Potency: inactive
[10]
  Potency: inactive
[4]
  Potency: 4.9 µM (active)
[5]
  Potency: 3.09 µM (active)
[7]
  Potency: inactive
[8]
  outcome: inactive

## O=C(Oc1ccccc1)Oc1ccccc1
[1]
  Potency: inactive
[3]
  Potency: inactive
[10]
  Potency: inactive
[4]
  Potency: inactive
[5]
  Potency: inactive
[6]
  Potency: inactive
[7]
  Potency: inactive
[8]
  outcome: inactive

## CN1CCN2c3ccccc3Cc3ccccc3C2C1 (stereo not drawn)
[1]
  Potency: inactive
[3]
  Potency: inactive
[10]
  Potency: inactive
[4]
  Potency: inactive
[5]
  Potency: inactive
[6]
  Potency: inactive
[7]
  Potency: inactive
[8]
  outcome: inactive

## COc1ccc2c(c1)c(CC(=O)OC/C=C(\C)CC/C=C(\C)CCC=C(C)C)c(C)n2C(=O)c1ccc(Cl)cc1
[3]
  Potency: inactive
[4]
  Potency: inactive
[5]
  Potency: inactive
[6]
  Potency: inactive
[7]
  Potency: inactive
[8]
  outcome: inactive

## Cc1c(C)c([N+](=O)[O-])c(C(C)(C)C)c([N+](=O)[O-])c1C
[3]
  Potency: inactive
[10]
  Potency: inactive
[4]
  Potency: inactive
[5]
  Potency: inactive
[6]
  Potency: inactive
[7]
  Potency: inactive
[8]
  outcome: inactive
